# Laboratory results: PubChem BioAssay AID720532 (National Center for Advancing Translational Sciences (NCATS), 2013)
# “And” between values parts separate entries of the source, which are not always exact repeats. Identical values can stand only once. In all, about 18,000 compounds went through this assay and about 1,200 (6.7%) were called active. Not shown: some 16% with an inconclusive outcome. Calls come from the whole dose curve; tested in HEK293 cells. The full list was thinned out, with actives kept by preference. Bridge positions count the residues as written; N and C are the ends. Peptide text beside a SMILES is read from it.
# Experiment: qHTS for Inhibitors of binding or entry into cells for Marburg Virus
# Settings: Marburg virus pseudotype entry/binding inhibition, cell-based; series mostly up to 49.2 µM; activity change, negative = inhibition: at the top concentration
# % is set by controls: 0 for no effect and ±100 for the full control effect; potency is the fitted concentration of half-maximal effect.
Compound,"activity change, negative = inhibition",Potency
C[C@@]12CC[C@H]3[C@@H](CC[C@]4(O)C[C@H](O)CC[C@@]34C=O)[C@]1(O)CC[C@@H]2C1=CC(=O)OC1,,1 µM (active)
Fc1ccc(Cl)cc1-c1nc(Nc2ccncc2)c2nccnc2n1,-20.9% (inactive),
COc1ccc(-c2nc3c(c4c2C[C@H](c2ccccc2)OC4)CN(C(=O)C2CC2)CC3)c(C)c1,-29.5% [at 8.59 µM] (inactive) and -8.72% [at 8.59 µM] (inactive),
C[C@@H]1CC2=CCCC2[C@]2(O1)C(=O)N(CC1CC1)c1cccc(Br)c12 (stereo not given in full),72.4% [at 8.59 µM] (inactive),
COC(=O)CC1c2ccccc2C(Cc2ccc(OC)cc2)=C(C)N1C(=O)OC (stereo not given),0.314% [at 8.59 µM] (inactive) and -19% [at 8.59 µM] (inactive),
C/C=C/C1=C(C(=O)O)N2C(=O)[C@@H](NC(=O)[C@H](N)c3ccc(O)cc3)[C@H]2SC1,33.3% (inactive),
CC(C)(C)OC(=O)N1CCC(C(=O)Nc2cccc(C(=O)NCCc3ccccc3)c2)CC1,27.7% (inactive),
COc1ccc(-c2nc3c(c4c2C[C@H](c2ccccc2)OC4)CN(C(=O)c2cccnc2)CC3)c(C)c1,29.8% [at 8.59 µM] (inactive),
CC(C)(O)CCC(O)[C@@](C)(O)C1CC[C@]2(O)C3=CC(=O)C4CC(O)C(O)C[C@]4(C)C3CC[C@]12C (stereo not given in full),7.71% (inactive),
CC12C=C(C=Cc3ccc(F)cc3)C(C)(C1)C(c1ccc(F)cc1)CC2=O (stereo not given),8.67% [at 8.59 µM] (inactive),
CC(=O)OC[C@H]1O[C@H](C#CC2=CCCCC2)C=C[C@H]1OC(C)=O,-20.8% [at 8.59 µM] (inactive),
C=C[C@](C)(O)CCC1C(=C)CCC2[C@@](C)(CO)CCC[C@@]12C (stereo not given in full),1.45% (inactive),
C=C(C(C)=O)C(O)c1ccc([N+](=O)[O-])cc1 (stereo not given),-9.42% (inactive),
C[C@@H]1C(c2ccc(F)cc2)=NN(c2ccc(Br)cc2)[C@H]1C(=O)N1CCOC1=O,-15% (inactive),
C[C@@H](O)[C@@H]1NC(=O)[C@H](CCCCN)NC(=O)[C@H](Cc2c[nH]c3ccccc23)NC(=O)[C@H](Cc2ccccc2)NC(=O)[C@H](Cc2ccccc2)NC(=O)[C@H](CC(N)=O)NC(=O)[C@H](CCCCN)NC(=O)[C@@H](NC(=O)[C@@H]2CCCN2)CSSC[C@@H](C(=O)N[C@@H](CCCCN)C(=O)O)NC(=O)[C@H](CO)NC(=O)[C@H](CO)NC(=O)[C@H](Cc2ccccc2)NC1=O (H-PCKNFFWKTFSSCK-OH; disulfide 2-13),9.81% (inactive),
